An excerpt weighted towards active compounds, which were near 4% of everything screened.
D1 antag: blocks dopamine activation of the human D1 receptor | P21728 | HEK293 TREx D1 cells, calcium flux, dopamine EC80; hits give low values | activity change, negative = inhibition, % at 10 µM | 3.2% of 360,000 active; in the data active = activity change below about -30%; also: % is scaled to controls: 0 for no effect and ±100 for the full control effect
Target sequence (P21728 whole entry, looked up): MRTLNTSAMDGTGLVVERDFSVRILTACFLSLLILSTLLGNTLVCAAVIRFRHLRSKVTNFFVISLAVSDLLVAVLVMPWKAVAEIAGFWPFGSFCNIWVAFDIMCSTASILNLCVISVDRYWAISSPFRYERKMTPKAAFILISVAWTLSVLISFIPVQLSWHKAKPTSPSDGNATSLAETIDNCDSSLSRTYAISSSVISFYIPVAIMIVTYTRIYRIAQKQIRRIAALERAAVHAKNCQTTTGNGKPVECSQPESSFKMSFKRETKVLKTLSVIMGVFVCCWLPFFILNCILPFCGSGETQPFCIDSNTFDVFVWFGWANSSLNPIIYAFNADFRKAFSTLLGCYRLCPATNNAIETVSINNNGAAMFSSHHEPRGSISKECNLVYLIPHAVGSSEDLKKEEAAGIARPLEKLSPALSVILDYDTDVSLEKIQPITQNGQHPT
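Tetracycline-induced HEK293 Trex D1 cells, force-coupled to calcium, dye-loaded; compounds added and read 180 s, then EC80 dopamine added and calcium flux tracked kinetically another 180 s.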
D1 PAM: enhances dopamine response at the human D1 receptor; potentiation, % at 10 µM; HEK293 TREx D1 cells, calcium flux, dopamine EC20 potentiation; P21728; 0.036% of 360,000 active; in the data active = potentiation above about 30%; also: 0% is about no effect
TRHR PAM: allosterically enhances the human TRH receptor | TRHR cells, fluo-8 calcium fluorescence, EC20 TRH enhancement | enhancement, % at 2 µM | 0.66% of 360,000 active | AID 493056; in the data active = enhancement above about 30%; also: 0% is about no effect
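TRHR-expressing cells loaded with fluo-8 calcium dye were read kinetically (ex 480/em 530) during compound addition, then stimulated with an EC20 of TRH (10 nM final). Enhancement of the Gq-mediated intracellular calcium response was scored.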
D1 agonist: activates the human D1 dopamine receptor | P21728 | HEK293 T-REx D1 cells, calcium flux, agonist mode | activation, % at 2 µM | 1% of 360,000 active | AID 504660; also: 0% is about no effect
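Agonism was scored from calcium flux recorded over 180 s (1 read/s) after pintool compound addition, following a 10-cycle baseline. Cells were inducible force-coupled HEK293 TREx D1, plated overnight at 30 C and loaded with no-wash calcium dye.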
Glioma ERSR ind: induces the endoplasmic reticulum stress response in human glioma cells | U87-MG GRP78 promoter luciferase reporter, 16 h | Potency, µM, for the others: top-dose activation, actives largely listed as activators | 0.02% of 420,000 active; active = well fitted activation curve with a large enough effect; inconclusive = small, poorly fitted or top-dose-only effect; inactive = no such curve, though single readings can be large or run the other way; also: potency is read from the fitted curve at half-maximal effect; series mostly up to about 76 µM; % of control where 0% means no effect; nearly all actives have a fitted effect of over 35% in size
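Stably transfected U87-MG human glioma cells carrying a GRP78-based luminescent sensor were seeded at 1000 cells/well, pin-dosed with compounds and incubated 16 h. Luciferase reagent was then added, and end-point luminescence was read after 10 min at room temperature.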
TRHR agonist: TRH receptor (human) agonism; AID 493084; activation, % at 2 µM; P34981; TRHR cells, calcium flux fluo-8, FDSS agonist mode; 0.18% of 360,000 active; also: 0% is about no effect
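Steps: seed TRHR cells overnight; add fluo-8 no-wash Ca dye, RT 30 min–1.5 h; record 10 s baseline; pin-transfer compounds; monitor fluorescence 1 cycle/s for the agonist window. Calcium increases flag candidate agonists.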
An asterisk follows results filed as active; u = inconclusive; x = no result given; ! = a repeat was not active. Rule as the data show it, unless noted: active = activation above about 30%; inactive = the rest.

SMILES	D1 antag	D1 PAM	TRHR PAM	D1 agonist	Glioma ERSR ind	TRHR agonist
CCOC(=O)c1c(-c2ccc(C)cc2)csc1NC(=O)c1nc(SCC)ncc1Cl	0	2	9	3	-3%	1
O=C(Nc1nc(-c2ccc(F)cc2)cs1)C1CCN(C(=O)c2ccc(F)cc2)CC1	-40*	-5	-5	10	-4%	0
O=c1oc2ccccc2c2c1C1O[C@](c3ccsc3)(Cc3c1ccc1ccccc31)O2	-14	1	-2	9	x	1
CC(C)c1cc(-c2nc(-c3ccc(Cl)cc3)no2)n[nH]1	-38*	-5	1	1	-7%	1
O=C(Cc1ccc(S(=O)(=O)N2CCOCC2)s1)Oc1ccc(F)cc1	-6	2	17	7	2%	-1
CC(NC(=O)CSc1nnc(-c2cc3cc(Cl)ccc3o2)n1C)c1ccccc1 (configuration not stated)	-1	-7	32*	-3	-4%	0
CC(C)CC(=O)Nc1ccc(C(=O)COC(=O)CN2C(=O)NC3(CCCCC3C)C2=O)cc1 (configuration not stated)	-8	-2	0	3	0%	0
CCCCCCc1cc2cc(C(=O)OCC)c(=O)oc2cc1O	-1	3	3	16	-2%	13
COc1ccc(-n2c(-c3ccco3)nc3c(cnn3-c3ccccc3C)c2=O)cc1	-30*!	-9	1	2	0%	0
Cn1/c(=N/N=C/c2ccc([N+](=O)[O-])cc2)sc2ccccc21	3	3	-2	30*	x	-1
CCN(CC)c1ccc2cc(-c3nnc(-c4cccc(Cl)c4)o3)c(=O)oc2c1	-14	38*	28	416*	-1%	171*
c1cnc2cc3c(cc2n1)[C@@H]1CNC[C@@H]3C1	x	x	x	x	-1%	x
CN1C(=O)CC(N2CCC(C(N)=O)CC2)C1=O (configuration not stated)	-4	-1	2	2	-1%	0
O=C(NCCO)c1cn(C2CCN(Cc3c(F)cccc3Cl)CC2)nn1	x	x	x	x	-3%	x
COc1ccc(CC(=O)Nc2ccc3nc(N4CCCCC4)cc(C)c3c2)cc1	-6	-1	-1	1	0%	0
O=S(=O)(NCc1ccco1)c1cccc(S(=O)(=O)N2CCCCC2)c1	-4	5	32*	2	-3%	0
CC(=O)c1ccc(N2CCN(C(=O)Nc3ccc(C)cc3)CC2)cc1	-40*!	-2	8	7	-3%	-1
COc1ccc(/C=N/NC(=O)CSc2ccccn2)cc1OC	-32*	-8	4	1	11%	1
CC(=O)OCC(OC(C)=O)C(OC(C)=O)C(OC(C)=O)C(=O)Nc1cccc(C)c1 (configuration not stated)	-24	-1	-3	0	-3%	-1
CC(=O)Nc1ccc(S(=O)(=O)NCCS(=O)(=O)N2CCN(c3ccccc3F)CC2)cc1	17	1	-7	9	-5%	0
CN(c1ccccc1)S(=O)(=O)c1ccc(NC(=O)c2cc(=O)c3ccccc3o2)cc1	-2	-2	24	3	-4%	1
Cc1cc(F)ccc1NC(=O)C(c1ccccc1)N1Cc2ccccc2C1=O (configuration not stated)	-10	-3	7	-2	-5%	2
CCN(CC)S(=O)(=O)c1ccc(C(=O)/C=C/c2ccc(-c3ccc([N+](=O)[O-])cc3)o2)cc1	-54*	-8	24	9	-2%	3
CCOC(=O)c1c(C)[nH]c(C)c1S(=O)(=O)N1CCC(C(=O)Nc2ccccc2CC)CC1	-37*	3	1	0	-1%	0
Cc1ccc(S(=O)(=O)NCC(=O)OCC(=O)c2ccc(S(=O)(=O)N3CCCCC3)cc2)cc1C	x	x	x	x	-6%	x
SMILES	D1 antag	D1 PAM	TRHR PAM	D1 agonist	Glioma ERSR ind	TRHR agonist
C=CCn1c(SCC(=O)N2CCOCC2)nc(O)cc1=O	5	-5	9	3	0%	1
CCOC(=O)CSc1nc2ccc(NC(=O)c3ccccc3)cc2s1	4	0	-2	4	-7%	1
NC1=NC(=O)/C(=C/c2ccc(OCC(=O)O)cc2)S1	-3	0	-3	4	-2%	0
CN(C)CCCN(C(=O)c1ccc2ccccc2c1)c1nc2cc3c(cc2s1)OCO3	6	-4	6	36*	-4%	1
CC(=O)OCC(NC(=O)C1CCCN1C(=O)OC(C)(C)C)C1OC(n2ccc(=O)[nH]c2=O)C(OC(C)=O)C1OC(C)=O (configuration not stated)	x	x	x	x	-3%	x
O=C(COC(=O)CSc1ccc([N+](=O)[O-])cc1)NCCCc1ccccc1	-33*	-8	-5	9	-3%	0
CCOC(=O)c1cccc(NS(=O)(=O)c2cc3[nH]c(=O)c(=O)[nH]c3cc2C)c1	2	3	46*	-1	-4%	0
CSc1ccc(CN2CCCN(C)CC2)cc1	8	-4	-1	5	-3%	1
COc1cc(C2C(C#N)=C(N)OC3=C2C(=O)CCC3)cc2c1OCO2 (configuration not stated)	5	5	-2	3	-3%	0
Cc1[nH]nc(Nc2ccc(Br)cc2)c1[N+](=O)[O-]	-36*	-10	-8	10	8%	0
CCOC(=O)C1CCCN(S(=O)(=O)c2ccc3c4c(cccc24)C(=O)N3CC)C1 (configuration not stated)	-32*	x	-4	10	-2%	0
Cc1cc(C)c(C)c(OCCOCCNCc2ccccc2)c1	-4	-3	3	33*	-6%	1
COc1ccccc1COC(=O)C(NC(=O)c1ccc(C)cc1)C(C)C (configuration not stated)	-32*	-7	-17	4	-3%	0
COc1cccc(CN2C(=O)NC(C)(C3CCN(Cc4cnn(C)c4C)CC3)C2=O)c1OC (configuration not stated)	x	x	x	x	-4%	x
N#Cc1nc(-c2ccc(OCc3ccccc3Cl)cc2)oc1N1CCC(C(N)=O)CC1	x	x	x	x	3%	x
COc1cc(C(=O)Nc2nonc2-c2ccc(Cl)cc2)cc(OC)c1OC	14	3	2	30*	u	8
CC1CC(C)CN(CCCNC(=O)CN2C(=O)c3cccnc3Oc3ccc(Cl)cc32)C1 (configuration not stated)	7	0	-2	4	3%	-1
Cc1cc(C)c2oc(-c3cccc(NC(=O)c4ccco4)c3)nc2c1	-46*	1	-9	3	-3%	1

Screening data: PubChem, National Center for Advancing Translational Sciences (NCATS)
